# Hit rate of the full screen: of about 3,600 compounds, about 900 (25%) were called active. These entries were drawn from the full list. Results with a measured potency or affinity are listed apart. A number with no mark means an inactive call. The rule behind the calls is not given here.
# Target: Protein Tat (Human immunodeficiency virus type 1 group M subtype B (isolate HXB2)) (UniProt P04608)
# Test: inhibitors of Tat binding to TAR RNA, dose response, counter-screen for Vif-APOBEC3G degradation inhibitor project, biochemical, fluorescence polarization, FAM-labeled TAR RNA (AID 1117361)
# Details: outcome: dose series up to 100 µM unless noted; series mostly up to 100 µM; inhibition: at the top concentration
Structure (SMILES),inhibition [%],outcome
CCN(CC)C(=O)CCNS(=O)(=O)c1ccc(C)cc1,2.7,–
Clc1ccc(-c2nnnn2-c2ccc(Cl)c(Cl)c2)cc1Cl,4.73,–
CCc1nnc(SCC(=O)NC2CCCCC2)nc1CC,13.6,–
Fc1ccc(-c2nnc(Cc3nnc(-c4ccc(F)cc4)o3)o2)cc1,1.36,–
O=C(NCc1ccc2c(c1)OCO2)c1cc2ncc(Br)cn2n1,25.9,–
Cc1ccc2c(c1C)NC(=O)C2(O)CC(=O)c1ccc2c(c1)OCO2 (stereo not given),2.73,–
CCOc1ccc(N(CC(=O)NCCC2=CCCCC2)S(=O)(=O)c2ccccc2)cc1,–,inactive
CCNC(=O)OCC(CC)NC(=O)OCC(C)C (stereo not given),–,inactive
Cc1cc(C)cc(-c2nnc(SCC(=O)NCc3cccs3)o2)c1,–,inactive
CCN(CC)c1ccc(/C=C2\C(=O)N(c3nnc(C)c(=O)[nH]3)N=C2C)cc1,–,inactive
c1ccc(N2CCN(c3ccc4nncn4n3)CC2)nc1,2.03,–
Cc1noc(C)c1C(=O)N1CCN(c2ncccn2)CC1,2.7,–
CCCCc1ccc(-c2nc(N)n[nH]2)cc1,1.35,–
COCCCN1CC23C=CC(O2)C(C(=O)O)C3C1=O (stereo not given),8.11,–
CC1CCN(c2ccc([N+](=O)[O-])c(SCCO)c2)CC1,–,inactive
Cc1ccc(S(=O)(=O)NCCCOC(=O)Nc2ccncc2)cc1,7.5,–
O=C(C1CCC(CNc2c(N3CCCCC3)c(=O)c2=O)CC1)N1CCN(C2CCCCC2)CC1 (stereo not given),–,inactive
O=C(CSc1nnnn1-c1ccc2c(c1)CCC2)Nc1ccc2c(c1)OCCO2,–,inactive
CCOC(=O)c1c(NC(=O)Cn2nnc(-c3ccccc3Cl)n2)sc(C)c1C,0.68,–
COc1ccc(OC)c(NC(=O)CSc2nc3ccccc3c(=O)n2CC2CCCO2)c1 (stereo not given),1,–
Cc1cnc(NC(=O)CSc2nnc(CNc3ccc(F)cc3)n2CC2CCCO2)s1 (stereo not given),26.6,–
Cc1nn(Cc2ccccc2)c(C)c1C(=O)OCC(=O)c1cc(C)n(C2CC2)c1C,12.2,–
COC(=O)C1=CN(CC2CCCO2)C=C(C(=O)OC)C1c1ccccc1C(F)(F)F (stereo not given),4.77,–
[O-]/[N+](=C\C=C\c1ccccc1)c1ccccc1,–,inactive
COc1ccc(C2CC(C(F)(F)F)n3nc(C(=O)NCc4c(C)nn(C)c4C)c(Cl)c3N2)cc1 (stereo not given),–,inactive
O=S1(=O)Nc2c(ccc3cccnc23)-c2ccccc21,2.05,–
CCN(CC)c1ccc(NC2=C(Cl)C(=O)c3ccccc3C2=O)cc1,6.6,–
O=C1CSC(c2cccnc2)N1Cc1cccnc1 (stereo not given),20.6,–
COc1ccc(OCC(=O)O/N=C(\N)Cc2ccc(Cl)cc2)cc1,0.68,–
CCOC(=O)CN(C(=O)CSc1nnc(COc2ccc(OC)cc2)n1CC)c1ccccc1,–,inactive

# — PubChem BioAssay AID1117361 (Southern Research Institute, 2015)
